# Columns and labels:
# Assay in all cases: DAPPL (digital affinity profiling via proximity ligation, sequencing); 10 mM Tris-HCl pH 7.5, 50 mM NaCl, 1 mM DTT, 4% glycerol, room temperature, 30 min; GST-TFs on glutathione beads, 16-mer random dsDNA library, 0.1% formaldehyde crosslink after washing; high values mean tight binding
# Settings in all cases: protein: recombinant; tags: N-terminal GST; dsDNA, one strand shown
# [1] = molecular target: T1, ELK1 (Homo sapiens, UniProt P19419 1-428)
# T1 sequence: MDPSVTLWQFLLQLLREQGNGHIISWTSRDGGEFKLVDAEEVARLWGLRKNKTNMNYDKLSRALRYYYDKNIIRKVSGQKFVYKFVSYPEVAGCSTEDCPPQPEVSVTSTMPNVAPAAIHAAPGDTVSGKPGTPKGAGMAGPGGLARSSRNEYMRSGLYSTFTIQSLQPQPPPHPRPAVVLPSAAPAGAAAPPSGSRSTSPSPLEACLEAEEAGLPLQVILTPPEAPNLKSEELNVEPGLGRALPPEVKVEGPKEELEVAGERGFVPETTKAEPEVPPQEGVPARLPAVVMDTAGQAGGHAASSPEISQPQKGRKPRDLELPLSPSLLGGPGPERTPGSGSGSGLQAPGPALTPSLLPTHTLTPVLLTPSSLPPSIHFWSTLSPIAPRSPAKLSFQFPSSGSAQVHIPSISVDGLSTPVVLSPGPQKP
# In short: (§1)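 Human transcription factors fused to GST were expressed in yeast, captured on glutathione beads, given DNA barcodes and pooled with a GST-only negative control. Pools were incubated with 200 nmole of a 16-mer random double-stranded DNA library in Tris/NaCl/DTT/glycerol buffer at room temperature for 30 min. They were then washed, crosslinked with 0.1% formaldehyde, proximity-ligated (BsaI/T4 ligase, 1 h, 37 °C), PCR-amplified and sequenced on an Illumina NextSeq500. Binding signal is each 6-mer's read frequency for a factor divided by its frequency for the GST control.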
# [2] = molecular target: T2, GABPA (Homo sapiens, UniProt Q06546 1-454)
# T2 sequence: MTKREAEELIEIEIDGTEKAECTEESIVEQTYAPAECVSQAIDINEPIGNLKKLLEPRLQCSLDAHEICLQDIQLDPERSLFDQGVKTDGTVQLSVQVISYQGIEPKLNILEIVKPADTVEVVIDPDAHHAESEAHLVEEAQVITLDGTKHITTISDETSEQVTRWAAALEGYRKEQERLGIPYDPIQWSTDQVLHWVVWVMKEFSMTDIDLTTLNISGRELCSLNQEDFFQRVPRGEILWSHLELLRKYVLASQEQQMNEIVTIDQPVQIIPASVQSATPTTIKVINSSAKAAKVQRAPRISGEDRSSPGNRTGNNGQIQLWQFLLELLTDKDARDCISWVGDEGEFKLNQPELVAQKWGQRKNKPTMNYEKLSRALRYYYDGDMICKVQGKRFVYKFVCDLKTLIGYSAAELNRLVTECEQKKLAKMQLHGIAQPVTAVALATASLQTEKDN
# In short: as §1
# [3] = molecular target: T3, ERG (Homo sapiens, UniProt P11308 1-479)
# T3 sequence: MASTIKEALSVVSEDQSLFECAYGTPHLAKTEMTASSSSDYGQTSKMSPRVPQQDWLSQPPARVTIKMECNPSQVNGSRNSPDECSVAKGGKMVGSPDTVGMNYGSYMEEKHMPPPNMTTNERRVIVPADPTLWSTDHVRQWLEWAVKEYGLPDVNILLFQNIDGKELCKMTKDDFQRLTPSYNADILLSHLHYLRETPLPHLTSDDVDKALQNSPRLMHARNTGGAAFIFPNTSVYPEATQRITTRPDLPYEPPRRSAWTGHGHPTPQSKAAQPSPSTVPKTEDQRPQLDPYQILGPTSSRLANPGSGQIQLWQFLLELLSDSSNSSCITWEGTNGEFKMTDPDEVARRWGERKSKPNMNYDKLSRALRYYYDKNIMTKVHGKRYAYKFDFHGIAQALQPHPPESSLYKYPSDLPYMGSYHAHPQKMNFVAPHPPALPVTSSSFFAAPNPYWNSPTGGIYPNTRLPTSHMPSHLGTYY
# In short: as §1
# [4] = molecular target: ELF1 (Homo sapiens, UniProt P32519 1-619)
# Chain of ELF1 (P32519 whole entry): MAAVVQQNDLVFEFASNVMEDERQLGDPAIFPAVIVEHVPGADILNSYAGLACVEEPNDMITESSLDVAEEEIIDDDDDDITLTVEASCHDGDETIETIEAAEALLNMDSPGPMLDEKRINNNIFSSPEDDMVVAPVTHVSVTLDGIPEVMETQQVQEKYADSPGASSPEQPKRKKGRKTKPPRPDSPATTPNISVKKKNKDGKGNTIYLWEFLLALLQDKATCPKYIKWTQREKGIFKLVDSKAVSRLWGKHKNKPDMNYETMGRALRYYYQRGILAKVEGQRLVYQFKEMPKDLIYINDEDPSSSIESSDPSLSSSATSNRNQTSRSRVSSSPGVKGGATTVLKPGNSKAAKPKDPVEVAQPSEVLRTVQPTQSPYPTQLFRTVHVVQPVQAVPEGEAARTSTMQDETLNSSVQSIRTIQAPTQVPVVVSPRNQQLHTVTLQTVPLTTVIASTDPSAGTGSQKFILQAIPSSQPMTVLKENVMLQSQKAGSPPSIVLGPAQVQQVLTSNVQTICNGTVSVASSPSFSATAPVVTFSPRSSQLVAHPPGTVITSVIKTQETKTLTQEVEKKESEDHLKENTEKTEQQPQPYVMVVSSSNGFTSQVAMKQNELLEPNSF
# In short: as §1
# [5] = molecular target: T4, EHF (Homo sapiens, UniProt Q9NZC4 1-300)
# T4 sequence: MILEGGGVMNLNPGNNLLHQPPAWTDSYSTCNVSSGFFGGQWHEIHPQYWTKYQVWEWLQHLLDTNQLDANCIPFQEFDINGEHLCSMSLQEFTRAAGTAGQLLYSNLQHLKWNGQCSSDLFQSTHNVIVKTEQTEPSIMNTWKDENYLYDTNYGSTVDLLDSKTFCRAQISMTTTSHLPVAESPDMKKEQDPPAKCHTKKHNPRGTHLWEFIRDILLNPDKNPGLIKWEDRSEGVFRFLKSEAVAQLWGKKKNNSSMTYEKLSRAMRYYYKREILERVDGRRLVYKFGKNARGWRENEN
# In short: as §1
# [6] = molecular target: SPIB (Homo sapiens, UniProt Q01892 1-262)
# Chain of SPIB (Q01892 whole entry): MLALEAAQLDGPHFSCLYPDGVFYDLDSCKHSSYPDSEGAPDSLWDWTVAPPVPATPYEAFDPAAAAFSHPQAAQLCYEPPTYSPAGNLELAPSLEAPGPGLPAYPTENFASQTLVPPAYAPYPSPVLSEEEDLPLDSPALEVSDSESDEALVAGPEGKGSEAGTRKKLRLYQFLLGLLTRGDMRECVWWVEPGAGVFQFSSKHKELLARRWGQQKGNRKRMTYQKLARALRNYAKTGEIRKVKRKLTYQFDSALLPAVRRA
# In short: as §1
# [7] = molecular target: T5, FEV (Homo sapiens, UniProt Q99581 1-238)
# T5 sequence: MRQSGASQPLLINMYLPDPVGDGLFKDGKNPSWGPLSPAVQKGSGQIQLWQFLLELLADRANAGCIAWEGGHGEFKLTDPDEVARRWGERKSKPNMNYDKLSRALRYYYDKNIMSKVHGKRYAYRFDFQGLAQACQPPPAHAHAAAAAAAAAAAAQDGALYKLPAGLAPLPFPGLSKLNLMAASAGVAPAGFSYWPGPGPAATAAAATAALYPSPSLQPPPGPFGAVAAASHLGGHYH
# In short: as §1
# [8] = molecular target: ETV5 (Homo sapiens, UniProt P41161 1-510)
# Chain of ETV5 (P41161 whole entry): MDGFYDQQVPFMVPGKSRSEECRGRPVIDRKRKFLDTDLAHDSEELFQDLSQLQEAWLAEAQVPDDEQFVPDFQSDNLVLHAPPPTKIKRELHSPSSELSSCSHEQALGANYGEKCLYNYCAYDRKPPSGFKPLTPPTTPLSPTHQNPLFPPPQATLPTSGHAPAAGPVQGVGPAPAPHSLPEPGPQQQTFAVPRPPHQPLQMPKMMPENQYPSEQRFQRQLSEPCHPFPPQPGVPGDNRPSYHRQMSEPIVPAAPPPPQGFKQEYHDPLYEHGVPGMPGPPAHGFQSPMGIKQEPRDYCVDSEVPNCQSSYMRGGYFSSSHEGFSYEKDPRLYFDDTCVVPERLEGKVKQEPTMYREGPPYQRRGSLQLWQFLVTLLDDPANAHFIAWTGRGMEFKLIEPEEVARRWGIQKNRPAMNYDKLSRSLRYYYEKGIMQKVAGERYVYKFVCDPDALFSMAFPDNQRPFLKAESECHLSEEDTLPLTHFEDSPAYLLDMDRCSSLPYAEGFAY
# In short: as §1
# [9] = molecular target: ELF4 (Homo sapiens, UniProt Q99607 1-663)
# Chain of ELF4 (Q99607 whole entry): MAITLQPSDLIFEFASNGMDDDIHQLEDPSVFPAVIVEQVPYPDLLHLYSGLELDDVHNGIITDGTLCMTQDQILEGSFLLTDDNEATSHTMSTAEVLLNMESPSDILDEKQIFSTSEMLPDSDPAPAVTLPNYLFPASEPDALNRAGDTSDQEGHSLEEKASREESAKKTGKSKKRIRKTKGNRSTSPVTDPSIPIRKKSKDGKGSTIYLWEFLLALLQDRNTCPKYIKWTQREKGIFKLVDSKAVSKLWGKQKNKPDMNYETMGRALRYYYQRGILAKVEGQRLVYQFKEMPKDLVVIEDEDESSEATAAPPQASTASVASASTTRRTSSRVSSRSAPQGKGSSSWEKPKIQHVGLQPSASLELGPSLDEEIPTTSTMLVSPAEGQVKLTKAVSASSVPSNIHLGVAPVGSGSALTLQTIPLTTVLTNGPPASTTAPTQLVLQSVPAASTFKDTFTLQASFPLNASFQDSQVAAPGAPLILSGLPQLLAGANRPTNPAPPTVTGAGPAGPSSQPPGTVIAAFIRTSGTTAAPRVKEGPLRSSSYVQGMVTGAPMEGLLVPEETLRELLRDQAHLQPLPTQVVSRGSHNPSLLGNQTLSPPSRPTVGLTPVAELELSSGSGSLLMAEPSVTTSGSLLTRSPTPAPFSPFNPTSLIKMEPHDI
# In short: as §1
sequence,measurement,setting,value
TGCAGC,binding signal,[1],"1.07 fold enrichment (6-mer frequency, TF over GST control)"
same,binding signal,[2],"1.16 fold enrichment (6-mer frequency, TF over GST control)"
same,binding signal,[3],"1.06 fold enrichment (6-mer frequency, TF over GST control)"
same,binding signal,[4],"1.09 fold enrichment (6-mer frequency, TF over GST control)"
same,binding signal,[5],"1.09 fold enrichment (6-mer frequency, TF over GST control)"
same,binding signal,[6],"1.17 fold enrichment (6-mer frequency, TF over GST control)"
same,binding signal,[7],"1.08 fold enrichment (6-mer frequency, TF over GST control)"
same,binding signal,[8],"1.03 fold enrichment (6-mer frequency, TF over GST control)"
same,binding signal,[9],"1.1 fold enrichment (6-mer frequency, TF over GST control)"

# Reference: PMC7862700, “An all-to-all approach to the identification of sequence-specific readers for epigenetic DNA modifications on cytosine”
